ALDH1A1 inh: qHTS Assay for Inhibitors of Aldehyde Dehydrogenase 1 (ALDH1A1); Aldehyde dehydrogenase 1A1 (Homo sapiens), P00352; Purified ALDH1A1, NADH fluorescence, propionaldehyde substrate; Potency, µM (doses to about 75.3 µM), for inactives: top-dose activity, negative = inhibition, actives largely listed as inhibitors; 7.3% of 220,000 active; AID 1030, 2008; active = well fitted inhibition curve with a large enough effect, not every such curve was filed as active; inconclusive = small, poorly fitted or top-dose-only effect, or another doubt; inactive = no such curve, though single readings can be large or run the other way;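 also: potency is read from the fitted curve at half-maximal effect; plate controls were no enzyme wells and a reference inhibitor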
Target sequence (P00352 whole entry, looked up): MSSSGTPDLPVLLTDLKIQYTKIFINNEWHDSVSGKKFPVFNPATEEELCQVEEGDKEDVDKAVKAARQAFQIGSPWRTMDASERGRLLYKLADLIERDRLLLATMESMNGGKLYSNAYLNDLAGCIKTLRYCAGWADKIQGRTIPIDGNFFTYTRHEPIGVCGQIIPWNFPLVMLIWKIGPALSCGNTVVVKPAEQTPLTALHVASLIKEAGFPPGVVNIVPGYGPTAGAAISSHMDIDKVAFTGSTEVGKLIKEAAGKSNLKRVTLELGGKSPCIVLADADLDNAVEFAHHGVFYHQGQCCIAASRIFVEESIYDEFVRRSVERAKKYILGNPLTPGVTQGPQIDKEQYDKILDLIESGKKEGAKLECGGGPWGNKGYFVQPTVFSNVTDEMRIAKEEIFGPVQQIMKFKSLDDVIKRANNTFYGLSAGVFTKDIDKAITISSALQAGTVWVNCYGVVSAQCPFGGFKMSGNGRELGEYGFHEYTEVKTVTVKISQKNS
IMPase cell inh: qHTS Assay for Identifying the Cell-Membrane Permeable IMPase Inhibitors; Inositol monophosphatase 1 (Rattus norvegicus), P97697; CHO-M1 cells, IP1 accumulation, HTRF TR-FRET ratio; inhibition (IP1 accumulation), % at 46.1 µM; 120,000 tested, under 10 active; AID 901, 2007; active = well fitted curve in the direction sought with a large enough effect in the signal ratio, not every such curve was filed as active; inconclusive = small, poorly fitted or top-dose-only effect, or a change in a side signal; inactive = no such curve, though single readings can be large or run the other way; the % refers to the signal ratio;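 also: cells stimulated with carbachol in lithium chloride buffer; plate controls were DMSO basal wells for no effect and reference inhibitor wells for full effect; higher means more IMPase inhibition seen as more IP1 and lower FRET ratio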
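Carbachol-driven Gq signalling in CHO-M1 cells (2000/well) generates IP1. Compounds that block IMPase raise IP1 and so reduce the FRET signal from Eu-anti-IP1 and d2-IP1 after a 10 min room-temperature lysis.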
HPGD block: qHTS Assay for Inhibitors of HPGD (15-Hydroxyprostaglandin Dehydrogenase); purified HPGD, NADH fluorescence kinetic, PGE2 substrate; Potency, µM, for inactives: at the top dose activity change, negative = inhibition, usual class: inhibitors; AID 894, 2007; 4.3% of 150,000 active; 15-hydroxyprostaglandin dehydrogenase [NAD(+)] (Homo sapiens), P15428; active = well fitted inhibition curve with a large enough effect, not every such curve was filed as active; inconclusive = small, poorly fitted or top-dose-only effect, or another doubt; inactive = no such curve, though single readings can be large or run the other way; also: potency is read from the fitted curve at half-maximal effect
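20 nM HPGD preincubated 15 min at room temperature with compound in 50 mM Tris-HCl pH 8, 0.01% Tween 20. Started with 1 mM NAD+ and 30 uM prostaglandin E2; NADH fluorescence (360/450 nm) read 5 times over 30-s intervals, last minus first.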
IMPase Li inh: qHTS Assay for Identifying the Cell-Membrane Permeable IMPase Inhibitors: Potentiation with Lithium; CHO-M1 cells, IP1 TR-FRET (IP-One), carbachol + lithium; Potency, µM (top dose mostly 59.4 µM), for the others: at the highest dose activity, negative = IMPase inhibition, usual class: inhibitors; 0.35% of 210,000 active;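 also: IP1 builds up when IMPase is blocked and the TR-FRET signal falls; potency is read from the fitted curve at half-maximal effect; plate controls were basal vehicle for no effect and high inhibitor control for full effect; nearly all actives have a fitted effect of over 50% in size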
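Lithium-sensitised IP1 accumulation assay; M1-expressing CHO cells treated 30 min at 37C with compound. Competitive antibody detection by time-resolved FRET followed a 10 min room-temperature lysis step.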
PNC assembly inh: High Content Assay for Compounds that inhibit the Assembly of the Perinucleolar Compartment; 3.1% of 140,000 active; PC3M PTB-GFP, PNC prevalence imaging, 16 h; hits give low values; activity change (PNC), negative = inhibition, % at 10 µM; AID 2417, 2010;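 active = readout at or below -70, meaning at least 70% loss of cells showing the perinucleolar compartment, a nuclear body marking cancer cells; inconclusive = readout between -30 and a set limit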;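 also: plate controls were DMSO wells for no effect and camptothecin positive control wells for full effect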
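Read-out is percentage of cells bearing a perinucleolar compartment, from automated 20x imaging of fixed, Hoechst-stained PC3M PTB-GFP cells. Cells were seeded 4 h, then exposed 16 h to compound (23 nl of library stock) in duplicate plates.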
12-hLO inh: qHTS Assay for Inhibitors of 12-hLO (12-human lipoxygenase). Polyunsaturated fatty acid lipoxygenase ALOX12 (Homo sapiens), P18054. purified 12-hLO, xylenol orange hydroperoxide absorbance. Potency, µM (titrated, usually from 57.1 µM), inactives show at the highest dose activity change, negative = inhibition, usual class: inhibitors. 0.12% of 150,000 active. AID 1452, 2008; also: potency is read from the fitted curve at half-maximal effect; nearly all actives have a fitted effect of over 55% in size
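Hydroperoxide formation by human 12-lipoxygenase from 40 uM arachidonic acid was followed colorimetrically via ferric-xylenol orange complex, using the 573/405 nm absorbance ratio. Enzyme concentration was 150 nM, with 30 min reaction at room temperature.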
* marks the source's active call; other numbers are inactive results; ? = inconclusive; . = no result shown; ! = a repeat was not active; [ ] = remark or other dose. Compounds with a hit are over-represented: about 11% of the library has one in this group of screens. Unless noted, calls follow the shape of the dose curve; as a rule, active = well fitted curve in the direction sought with a large enough effect; inconclusive = small, poorly fitted or top-dose-only effect, or another doubt; inactive = no such curve, though single readings can be large; an effect the other way counts as inactive or inconclusive. Unless noted, % is scaled to controls: 0 for no effect and ±100 for the full control effect.

SMILES | ALDH1A1 inh | IMPase cell inh | HPGD block | IMPase Li inh | PNC assembly inh | 12-hLO inh
Cc1cc2c(cc1C)NC(CC(=O)Nc1ccccc1SC(F)(F)F)C(=O)N2 (stereo not drawn) | . | 0 | . | . | . | .
COc1ccc(CC(=O)Nc2ccc3c(c2)CCC3)cc1OC | -7% | 9 | -7% | 22%[38.3 µM] | -8 | -7%
Cn1c(=O)c2c(ncn2C[C@@H](O)CO)n(C)c1=O | 0%[20.9 µM] | -3[20.6 µM] | -13% | 0% | . | 2%[25.6 µM]
O=C(CSc1nc2ccccc2o1)N1CCCC1 | -2% | 6 | 25µM* | -5%[38.3 µM] | -27 | 1%
Cc1ccc(N(CCC#N)C(=O)CCl)cc1C | 0.35µM* | -5 | -4% | 3% | ? | 4%
CNC(=O)c1[nH]cnc1C(=O)Nc1cccc(OC)c1 | 28µM* | 6 | -13% | 15%[38.3 µM] | ? | 0%
CCOc1ccc(C(=O)NC2CCN(C(=O)N3CCCC3)CC2)cc1 | ? | 6 | -4% | 1% | 56 | 4%
CC(=O)c1sc(N/N=C\c2ccc(Br)cc2)nc1C | ? | . | -5% | 4% | 49 | -5%
COc1ccccc1Cn1[nH]nnc1=S | 4µM* | . | . | . | . | .
O=C1c2ccccc2C(=O)C1c1ccc2ccccc2n1 | 25µM*! | 4 | -4% | 9%[38.3 µM] | 20 | 4%
CC(c1ccccc1)C1C(C#N)=C(N)OC2=C1C(=O)CCC2 (stereo not drawn) | 14% | 7 | -15% | 7%[38.3 µM] | 34 | 6%
CC(=O)Nc1ccccc1-c1nnc(SCc2ccccc2Cl)[nH]c1=O | -3% | 0 | 16µM* | 3%[38.3 µM] | 44 | 10%
CCCNC(=O)OC[C@H]1O[C@@H](CCO/N=C2/[C@H]3O[C@@H]3[C@@H](O)[C@H]3[C@H]2CCn2c(=O)n(-c4ccccc4)c(=O)n23)C=C[C@@H]1Oc1ccc(OC)cc1 | -14%[13.5 µM] | . | . | . | . | .
COCCNC(=O)C1(CC(C)C)C=CCN1C(=O)OC (stereo not drawn) | 3% | . | -6% | -7% | . | -3%
COCCCNCCOCCOc1ccccc1-c1ccccc1 | -1% | . | -1% | -4% | -17 | -1%
CCCCC[C@H](O)/C=C/C=C\C/C=C\CCCCCCC(=O)O | 1% | . | -5% | 6% | . | 1%
O=C(Nc1cccc(-c2cnc3ccccc3n2)c1)c1ccco1 | 25µM* | 0 | -23% | 27%[38.3 µM] | 46 | 1%
CCc1cc(C(=O)NNC(=S)Nc2ccccc2C)cs1 | 25µM* | -7 | -17% | 3% | ? | -20%
CC(=O)Nc1cc(N2C(=O)CCC2=O)ccc1Cl | 8% | . | 2% | -8% | -82* | -3%
COc1ccc(CN(C)CC(=O)Nc2ccccc2-c2ccccc2)c(OC)c1 | 2.8µM* | . | . | 16% | . | .
Cc1sc(NC(=O)Nc2ccccc2)c(C(N)=O)c1C | 13µM* | . | . | 9% | . | .
O=c1/c(=C\c2ccc(O)cc2)sc2n1C(c1ccccc1)C(c1ccccc1)=NN=2 (stereo not drawn) | 8.9µM* | 1 | 16µM* | 0%[38.3 µM] | 37 | ?
COc1cc(CNc2nc(C)c([N+](=O)[O-])c(C)c2C#N)cc(OC)c1 | 4µM* | ? | -6% | 27%[38.3 µM] | 8 | 4%
O=C(Nc1cccnc1)c1cnc2ccccc2n1 | 11% | 2 | . | . | -88* | -3%
O=C(COc1ccc(-c2ccccc2)cc1)N1CCCC1 | 13µM* | . | . | 12% | . | .
CCNc1ncc2nc(CCc3ccccc3)c(=O)n(CCOC)c2n1 | ? | . | ? | 4% | . | -2%
CC(C)CCNC(=O)c1ccc(CS(=O)(=O)Cc2ccccc2F)o1 | -4% | . | . | -7% | . | .
CCN(CC)C(=O)Cn1c(=O)n(Cc2ccc(C(=O)NCCCOC)cc2)c(=O)c2ccccc21 | . | 5 | . | . | . | .
